FGF22 binding-1: binders of human FGF22 protein, primary screen, FGF22 synaptogenesis inhibitor project, biophysical, thermal shift, single point. Fibroblast growth factor 22 (Homo sapiens), Q9HCT0. recombinant FGF22 thermal shift, SYPRO orange fluorescence; percent of sucrose octasulfate shift, DMSO zero. activity (Tm shift, normalised), % at 9.99 µM. actives 1.5% (n = 340,000). AID 651658, 2012;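 active = mean Tm shift, scaled 0 neutral to 100 positive control, at about 1.3% or above, every replicate too, limit read from the data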
Target sequence (Q9HCT0 whole entry, looked up): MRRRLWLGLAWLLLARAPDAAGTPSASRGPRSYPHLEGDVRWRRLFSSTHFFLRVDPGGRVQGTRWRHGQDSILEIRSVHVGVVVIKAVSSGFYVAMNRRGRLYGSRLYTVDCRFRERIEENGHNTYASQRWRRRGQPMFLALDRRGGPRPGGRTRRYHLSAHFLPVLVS
PvdQ acylase: P. aeruginosa PvdQ acylase inhibitors, primary screen, biochemical, fluorescence, plate reader and imaging, single point. purified PvdQ acylase. actives 0.063% (n = 340,000). inhibition, % at 10 µM. PvdQ acylase [Pseudomonas aeruginosa LESB58]; in the data active = inhibition above about 30%, passing the limit was not always enough;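 also: 0% = vehicle neutral wells and 100% = reference inhibitor wells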
SIRT5 block: SIRT5 desuccinylase inhibitors, primary screen, biochemical, fluorescence imaging, single point, set 5; AID 652115, 2013; Purified SirT5, succinyl-peptide AMC, trypsin-coupled fluorescence; inhibition, % at 15 µM; NAD-dependent protein deacylase sirtuin-5, mitochondrial (Homo sapiens), Q9NXA8; actives 1.1% (n = 330,000); in the data active = inhibition above about 15%
CDK5 inh: inhibitors of human CDK5/p35 kinase, primary screen, biochemical, single concentration; Recombinant CDK5/p35, ADP-Glo luminescence, 60 min; inhibition, % at 10 µM; actives 0.01% (n = 330,000); AID 488839, 2010;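 active = highest replicate inhibition of at least 50% and at least 75% of replicates reaching 50%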;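 also: plate controls were DMSO neutral control for no effect and GW8510 at 10 µM for full effect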
PglD DTNB: C. jejuni PglD acetyltransferase inhibitors, primary screen, biochemical, DTNB colorimetric, single point; purified PglD enzyme, DTNB colorimetric CoA detection; inhibition, % at 12.5 µM; actives 0.098% (n = 360,000); AID 602405, 2012; in the data active = inhibition above about 16%, passing the limit was not always enough
dFosB act: activators of delta FosB homodimer, primary screen, biochemical, fluorescence polarization, TAMRA-CDK5 oligo, single point | Protein FosB (Mus musculus), P13346 | purified delta FosB; percent of positive-control signal above neutral wells | activation, % at 25 µM | actives 0.99% (n = 340,000);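 active = mean activation above about 17%, with every replicate also reaching it, limit read from the data, passing the limit was not always enough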
FGF22 binding-2: binders of human FGF22 protein, dose response, FGF22 synaptogenesis inhibitor project, biophysical, thermal shift, cherry-pick retest. shares compounds with FGF22 binding-1. recombinant FGF22 thermal shift, SYPRO orange fluorescence. thermal shift activity, °C (ΔTm) at 38 µM. actives 2% (n = 1,000). AID 720646, 2013;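 active = fitted rise in melting shift crosses a set limit at or below the top valid dose tested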
SYPRO no-protein: compound-only thermal shift signal without protein, dose response, artefact control for FGF22 binder project, biochemical, cherry-picked samples, RT-PCR instrument; shares compounds with FGF22 binding-1; compound-only SYPRO orange thermal shift counter-screen, no protein; AC50, µM (highest dose often 38 µM); actives 2% (n = 1,000); AID 743019, 2013;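 active = rising signal whose fitted curve reaches the 0.54 level within the top valid dose, showing a melting point, actives reach about 13 µM in these data; inactive = the rest, including activity in the opposite direction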; also: value is where the raw curve crosses a fixed level and not half-maximal
Active calls of the source: *; i = inactive; x = not tested or not shown. The list is not random: actives were taken first. Their share in the collection is about 2.8%.

SMILES | FGF22 binding-1 | PvdQ acylase | SIRT5 block | CDK5 inh | PglD DTNB | dFosB act | FGF22 binding-2 | SYPRO no-protein
CC(=O)Nc1ccc(S(=O)(=O)N2Cc3ccccc3-n3nncc3C2)cc1 | 23.2* | x | 0.2 | x | x | x | 0.117 | i
Cc1ccccc1-n1c(O)c(/C=N/NC(=O)c2ccccc2O)c(=O)[nH]c1=S | 1.8* | -3.8 | 1.4 | 0.2 | -3.7 | 2.5 | -0.058 | i
COc1ccc(-c2ccc([C@H]3[C@H](CO)N4CCCCN(C(=O)Cc5ccccc5)C[C@@H]34)cc2)cc1 | 0.0 | x | -1.7 | x | 3.7 | x | x | x
CN(C)Cc1c[nH]c2ccccc12 | 18.6* | -9.8 | -2.3 | -0.9 | -1.8 | -7.3 | 0.045 | i
CC1([N+](=O)[O-])COP(=O)(NC2CC2)OC1 (stereo not drawn) | 46.4* | -4.8 | 1.0 | -1.0 | x | 5.6 | x | i
O=C(N/N=C/c1c(O)n(C2CC2)c(=S)[nH]c1=O)c1ccccc1O | x | 16.4 | x | -0.8 | x | -2.3 | x | x
O=C(Nc1ccccc1)c1cccn(Cc2ccccc2)c1=O | 1.4* | -3.0 | 4.9 | 1.2 | x | -13.7 | -0.159 | i
